For 97 compounds, displacement results are on record in PubChem BioAssay AID432 (Sanford-Burnham Center for Chemical Genomics, 2006).

Structures are written as SMILES. The campaign covered roughly 64,000 compounds. About 15 (0.02%) were called active. No rule for the calls is given here. Not all results are given here. Measured potencies and affinities stand elsewhere.

The target of the assay is Bcl-2-related protein A1 (Mus musculus) (UniProt Q07440). Nature of the assay: Bfl-1 inhibitors, primary screen, biochemical, fluorescence polarization, FITC-Bid, mouse (AID 432). Conditions: FITC-Bid BH3 peptide fluorescence polarization displacement; at 20 µM; stronger effect = higher value. In general terms: Fluorescence polarisation rises when a labelled molecule tumbles more slowly, as on binding a larger partner.
Chain of Bcl-2-related protein A1 (Mus musculus) (Q07440 whole entry, looked up): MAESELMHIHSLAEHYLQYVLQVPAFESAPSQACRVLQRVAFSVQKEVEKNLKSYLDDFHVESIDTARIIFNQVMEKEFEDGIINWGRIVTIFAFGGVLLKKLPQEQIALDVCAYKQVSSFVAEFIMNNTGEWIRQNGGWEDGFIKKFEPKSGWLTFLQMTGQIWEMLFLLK
For the compound `CCOc1ccccc1C(=O)NCc1ccc2c(c1)OCO2`, the displacement is 2.9% (inactive).

As to `COc1ccc(NC(=O)C23CCC(C)(C(=O)C2)C3(C)C)cc1` (configuration not stated), the displacement is -1.2% (inactive).

Consider `COC(=O)c1cn(C(=O)OC)c2ccccc12`, for which the displacement is -6.7% (inactive).

Take `Oc1ccc(C=Nc2cccc3ncccc23)c(O)c1`: the displacement was 4.8% (inactive).

Regarding `Nc1ccc2ncccc2c1`, the displacement is -3.5% (inactive).

`COc1cccc(OC)c1-c1nn2c(-c3ccco3)nnc2s1`: the displacement is -0.8% (inactive).

In the case of `COc1ccc(-c2nnc3sc(-c4ccccc4OC)nn23)cc1`, the displacement was 0.2% (inactive).

In the case of `COc1cccc(OC)c1-c1nn2c(-c3ccccc3Cl)nnc2s1`, the displacement was -6.5% (inactive).

For the compound `CCOc1ccc(-c2nnc3sc(-c4c(OC)cccc4OC)nn23)cc1`, the displacement was 7.5% (inactive).

Take `CSc1nnc(-c2ccccc2)n1C`: the displacement is -1.8% (inactive).

Take `CCC(=O)N1CCc2cc(S(=O)(=O)CCC(=O)NCc3cccs3)ccc21`: the displacement was 3.1% (inactive).

On to `CC(=O)Nc1ccc(NCC(O)COc2ccccc2)cc1` (configuration not stated), for which the displacement is 9.6% (inactive).

As to `CC(=O)N1CCc2cc(S(=O)(=O)NCCC(=O)N3CCN(c4ccccn4)CC3)ccc21`, the displacement is 0.4% (inactive).

Regarding `Cc1cc(=O)n2ncnc2n1COCCO`, the displacement is -8.2% (inactive).

In the case of `CCOC(=O)CCS(=O)(=O)c1nc(-c2ccccc2)cc(C(F)(F)F)n1`, the displacement is 37.1% (inactive).

For the compound `CCOC(=O)c1cnn2c(C)cc(-c3ccc(F)cc3)nc12`, the displacement was -7.8% (inactive).

As to `Cc1cc(NC(=O)CCS(=O)(=O)c2nc(-c3ccccc3)cc(C(F)(F)F)n2)no1`, the displacement is -3% (inactive).

Consider `COCC(C)NC(=O)CCS(=O)(=O)c1nc(-c2ccc(OC)cc2)cc(C(F)(F)F)n1` (configuration not stated), for which the displacement is 6.4% (inactive).

Regarding `CCC(=O)N1c2ccccc2-c2nnc(SC)nc2OC1c1ccc(OC)c(OC)c1` (configuration not stated), the displacement is 0.1% (inactive).

Take `COc1cc(OC)c(C2Oc3nc(SC)nnc3-c3ccccc3N2C(C)=O)cc1OC` (configuration not stated): the displacement is 3.4% (inactive).

`CC(=O)NC1C(=O)N=C(SCC(=O)NCc2ccccc2)NC1=O` (configuration not stated): the displacement was 1.1% (inactive).

For the compound `O=c1n(-c2ccccc2)c(=O)n(Cc2ccccn2)n1Cc1ccccn1`, the displacement is -5.3% (inactive).

In the case of `Cc1nc2ccc(S(=O)(=O)Nc3ccccc3C)cc2s1`, the displacement was -3.4% (inactive).

In the case of `COc1ccc2c3c(cccc13)OCC2=O`, the displacement is 12.2% (inactive).

Turning to `COc1ccc(C(C)=O)c2c(O)cccc12`, the displacement was -0.9% (inactive).

As to `CCn1c(N)c(C(=O)NC)sc1=S`, the displacement was -2% (inactive).

Consider `Cc1ccc(-c2nnc(COc3cccc(-n4cnnn4)c3)o2)cc1`, for which the displacement is -4.7% (inactive).

As for `C=CCn1cc(C(=O)NCCOC)c(=O)c2cc(S(=O)(=O)N(CC)CC)ccc21`, the displacement is 1.1% (inactive).

With `O=C(NC1CCCCNC1=O)c1ccc(Cl)cc1` (configuration not stated), the displacement is -4% (inactive).

As for `CC1(C)CC(=O)C(C=NCCN2CCN(C(=O)CC3CCCC3)CC2)=C(O)C1`, the displacement is -1.8% (inactive).

Regarding `O=C1CSC(c2cn(-c3ccccc3)nc2-c2cc3ccccc3oc2=O)N1Cc1ccco1` (configuration not stated), the displacement is -5.3% (inactive).

Take `COc1ccc(S(=O)(=O)N[C@@H](CC(C)C)C(=O)O)cc1`: the displacement was -6% (inactive).

With `Cc1nc2c(c(=O)n1Cc1ccccc1Cl)c1nc3ccccc3nc1n2Cc1ccco1`, the displacement is -10.7% (inactive).

`N#Cc1c(NC(=O)CSc2nc(-c3ccco3)cc(C(F)(F)F)n2)sc2c1CCCC2`: the displacement is -0.1% (inactive).

Regarding `COc1ccc(C(=O)N2CCN(c3nnnn3-c3ccccc3)CC2)cc1OC`, the displacement is 3.7% (inactive).

Regarding `Cc1cc(Nc2c(C)cccc2C)n2nc(C)nc2n1`, the displacement is -2.1% (inactive).

On to `COC(=O)c1ccc(C2C(C(=O)Nc3ccc(C)cc3C)=C(C)Nc3ncnn32)cc1` (configuration not stated), for which the displacement was -1.9% (inactive).

Turning to `CCOC(=O)CN1C(=O)C(C)(C)Oc2ccc(C(=O)NC(C)(C)CC)cc21`, the displacement was -6.4% (inactive).

Take `Cc1cc(C)cc(N2CC34C=CC(O3)C(C(=O)OCC(=O)NCc3ccco3)C4C2=O)c1` (configuration not stated): the displacement was -10.1% (inactive).

As to `Cc1nc2scc(-c3ccccc3)c2c(=O)n1N`, the displacement was -4% (inactive).

As for `COc1ccc(S(=O)(=O)Cc2ccc(C(=O)N3CCN(c4ccc(Cl)cc4)CC3)o2)cc1`, the displacement was -2.7% (inactive).

Regarding `Nc1nc(-c2cccc(NS(=O)(=O)c3ccccc3)c2)cs1`, the displacement is 5.8% (inactive).

Turning to `CN(C)c1nc(NCc2ccccc2)nc(Oc2ccc(=O)[nH]n2)n1`, the displacement is -7.2% (inactive).

With `COc1cc(C(c2nnnn2C2CCCC2)N2CCc3ccccc3C2)ccc1O` (configuration not stated), the displacement is -5.3% (inactive).

For the compound `Cc1ccnc(NS(=O)(=O)c2ccc(NC(=O)C3CCCCC3C(=O)O)cc2)n1` (configuration not stated), the displacement was -3.9% (inactive).

On to `Cc1csc(NC(=O)CCn2c(=O)oc3ccccc32)n1`, for which the displacement is 2.1% (inactive).

Turning to `O=C1CC(N(Cc2ccco2)C(=O)Nc2ccc(F)cc2)C(=O)N1c1ccc(F)cc1` (configuration not stated), the displacement is 1.2% (inactive).

`CCOc1ccc(OCC)c(NC(=O)CSc2nnc(-c3cccnc3)o2)c1`: the displacement is -6% (inactive).

On to `CCOC(=O)C1CCN(C2CC(=O)N(c3cccc(Cl)c3)C2=O)CC1` (configuration not stated), for which the displacement was 5.3% (inactive).

In the case of `CCN(CC)C(=O)CSC1=C(C#N)C(c2cccs2)C=C(C)N1` (configuration not stated), the displacement is 4.6% (inactive).

In the case of `O=C(NCCN1C(=O)C2C3C=CC(C3)C2C1=O)NCc1ccccc1` (configuration not stated), the displacement is 8.8% (inactive).

In the case of `CCOC(=O)C1CCCN(C(=O)c2cn(C)c3ccc(S(=O)(=O)N(C)C)cc3c2=O)C1` (configuration not stated), the displacement was -2.5% (inactive).

Consider `COc1cccc(NC(=O)c2ncn[nH]2)c1`, for which the displacement is -5.2% (inactive).

As to `O=C(O)c1ccc(COc2c(F)c(F)cc(F)c2F)cc1`, the displacement is -4% (inactive).

Turning to `CCOCCn1c(SCc2cccc(C)c2)nc2c1c(=O)[nH]c(=O)n2C`, the displacement is 2.1% (inactive).

With `O=C(OCc1cccc2ccccc12)c1ccc2c(=O)[nH]c(CN3CCOCC3)nc2c1`, the displacement was -1.5% (inactive).

For the compound `Cc1cc2cc(C(c3nnnn3Cc3ccco3)N3CCc4ccccc43)c(=O)[nH]c2cc1C` (configuration not stated), the displacement was 6.1% (inactive).

`CCOC(=O)Cc1nnc(NC(=O)c2cccc(OCC)c2)s1`: the displacement is -3.8% (inactive).

For the compound `CCn1cc(Cl)c(C(=O)Nc2nc3ccccc3n2CCN2CCCCC2)n1`, the displacement is 7.6% (inactive).

In the case of `O=C(Nc1c(C(=O)N2CCCCC2)cnn1-c1ccccc1)c1ccccc1`, the displacement is 1.1% (inactive).

Consider `O=C1CCCCCN1C(=O)c1cccc(C(=O)N2CCCCCC2=O)c1`, for which the displacement was -3.4% (inactive).

Consider `CCOCC(=O)N1CCCC(C(=O)OCC)C1` (configuration not stated), for which the displacement is 5.1% (inactive).

For the compound `COC(=O)c1cc(=O)[nH]c(SCc2cccc(C)c2)n1`, the displacement is -9.3% (inactive).

In the case of `CC(C)CCNC(=O)NC(=O)COc1ccccc1C#N`, the displacement is -1.9% (inactive).

As to `CCCS(=O)(=O)N1CCCC(C(=O)NCCN(CC)c2ccccc2)C1` (configuration not stated), the displacement is -0.1% (inactive).

For `CCCN1C(=O)CC(c2ccco2)Sc2ccccc21` (configuration not stated), the displacement is -8.4% (inactive).

As to `CN(C)S(=O)(=O)c1ccc(C(=O)Nc2ccc(F)cc2F)cc1`, the displacement was -3.7% (inactive).

For the compound `O=S(=O)(c1ccccc1)c1cccc(S(=O)(=O)N2CCCCC2)c1`, the displacement is -8.3% (inactive).

Regarding `CC1=C(C(N)=O)C(c2cccc(O)c2)n2nc(CCCO)nc2N1` (configuration not stated), the displacement is -2.3% (inactive).

As to `O=C(c1ccccc1S(=O)(=O)NCc1ccccc1)N1CCCCC1`, the displacement is -2.9% (inactive).

Turning to `CCCN(c1ccc(C(C)C)cc1)S(=O)(=O)c1c(C)noc1C`, the displacement was -2% (inactive).

As to `COC(=O)Nc1ccc2c(c1)ncn2C1CCCCC1`, the displacement was -3.2% (inactive).

`Brc1ccccc1-c1nnc(CSc2nncn2-c2ccccc2)o1`: the displacement is -1.8% (inactive).

Consider `CCCCC(CC)CNC(=O)c1ccc2c(c1)OCO2` (configuration not stated), for which the displacement was 0.7% (inactive).

Regarding `CC1CC(C)CN(Cc2nc3c(c(=O)n(C)c(=O)n3C)n2CCN2CCOCC2)C1` (configuration not stated), the displacement is 29.2% (inactive).

As to `Cc1ccc(S(=O)(=O)N(C)CCCC(=O)n2nc(C)cc2C)cc1`, the displacement was 7% (inactive).

Turning to `COc1ccc(C2CCN(Cc3cccnc3)CC2O)cc1` (configuration not stated), the displacement is -8.7% (inactive).

On to `CCOC(=O)N1CCC(NC(=O)CN2C(=O)CSc3ncccc32)CC1`, for which the displacement was 3.4% (inactive).

Take `Cc1ccc(S(=O)(=O)c2cc3c(=O)n4ccccc4nc3n(CC3CCCO3)c2=N)cc1C` (configuration not stated): the displacement was -14.7% (inactive).

Turning to `Cc1cc(NCc2ccc(F)cc2Cl)n2nnnc2n1`, the displacement is -1.6% (inactive).

As for `Cc1c(N(C)C(=O)C23CC4CC(CC(C4)C2)C3)c(=O)n(-c2ccccc2)n1C`, the displacement is -6% (inactive).

Take `CC1(C)NC(=O)N(c2ccccc2Cl)C1(C)NO` (configuration not stated): the displacement was -2.3% (inactive).

With `CCOC(=O)N1CCC(c2cc(=O)n3[nH]c(-c4ccccc4)cc3n2)CC1`, the displacement is 5.1% (inactive).

For `CCOC(=O)c1ccc(NC(=O)CC2C(=O)N(c3cccc(OC)c3)C(=O)N2CCOC)cc1` (configuration not stated), the displacement is -1.5% (inactive).

Regarding `O=C(c1cc2c(s1)CCCCC2)N1CCN(c2ncccn2)CC1`, the displacement is 8.4% (inactive).

Take `O=C(CN1CCN(c2ccc(F)cc2)CC1)N1CCOCC1`: the displacement is -2.4% (inactive).

For the compound `COc1nc(N(C)C)nc(N(OC)S(=O)(=O)c2ccccc2Cl)n1`, the displacement was 3.7% (inactive).

Turning to `CCC(C)c1c(O)nc(SCC(=O)c2ccccc2)[nH]c1=O` (configuration not stated), the displacement is -7.8% (inactive).

With `Cc1ccc(S(=O)(=O)NC(=O)COc2ccccc2C(N)=O)cc1`, the displacement was -4.3% (inactive).

In the case of `COc1ccccc1-c1nc(C#N)c(N2CCN(C(c3ccccc3)c3ccccc3)CC2)o1`, the displacement was -2.4% (inactive).

Consider `CC(C)OCCCNC(=O)c1sc(=S)n(C)c1N`, for which the displacement was 10.9% (inactive).

Turning to `CCOC(=O)C1CCN(CC(=O)Nc2c(C(=O)OC)[nH]c3ccccc23)CC1`, the displacement was -7% (inactive).

With `CCOc1cc2c(cc1OCC)C(C(=O)O)C(c1cc(Br)c(O)c(OC)c1)N(C)C2=O` (configuration not stated), the displacement was 6.3% (inactive).

Consider `CCSCCNC(=O)c1cc(-n2cnnc2)ccc1Cl`, for which the displacement is 3% (inactive).

As for `CCOC(=O)c1oc2cccc(O)c2c1CN(Cc1ccccc1)C(C)=O`, the displacement is 1.2% (inactive).

Consider `O=C(CCC(=O)N(CC(=O)NC1CCCCC1)Cc1ccco1)Nc1nccs1`, for which the displacement was -3.5% (inactive).

Regarding `CSc1nc(-c2ccccc2O)nc(-c2ccccc2O)n1`, the displacement was 4.5% (inactive).
